JMJD2E inh = blocks human JMJD2E demethylase activity. B2RXH2. hit rate 1.6% among 230,000. JMJD2E catalytic domain, FDH-coupled NADH fluorescence (FDH is formaldehyde dehydrogenase). Potency, µM (titrated, usually from 57.1 µM), most hits filed as inhibitors. AID 2147; note: nearly all actives have a fitted effect of over 50% in size
Target sequence (B2RXH2 1-337 limits assumed): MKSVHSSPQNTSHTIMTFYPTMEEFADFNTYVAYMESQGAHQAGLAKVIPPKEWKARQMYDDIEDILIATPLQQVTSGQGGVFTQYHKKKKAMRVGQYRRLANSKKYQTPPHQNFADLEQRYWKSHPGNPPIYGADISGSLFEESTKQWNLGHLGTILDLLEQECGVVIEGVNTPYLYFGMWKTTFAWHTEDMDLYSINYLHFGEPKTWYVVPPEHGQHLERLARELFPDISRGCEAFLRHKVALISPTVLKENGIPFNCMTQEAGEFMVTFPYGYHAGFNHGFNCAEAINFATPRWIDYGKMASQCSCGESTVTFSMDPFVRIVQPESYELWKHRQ
ALDH1A1 block = ALDH1A1 (human) enzyme inhibition; P00352; Purified ALDH1A1, NADH fluorescence, propionaldehyde substrate; Potency, µM (doses to about 75.3 µM), actives largely listed as inhibitors; hit rate 7.3% among 220,000; AID 1030
HPGD inh = blocks human HPGD enzyme activity. purified HPGD, NADH fluorescence kinetic, PGE2 substrate. AID 894. hit rate 4.3% among 150,000. Potency, µM, most hits filed as inhibitors. P15428
Target sequence (P15428 whole entry, looked up): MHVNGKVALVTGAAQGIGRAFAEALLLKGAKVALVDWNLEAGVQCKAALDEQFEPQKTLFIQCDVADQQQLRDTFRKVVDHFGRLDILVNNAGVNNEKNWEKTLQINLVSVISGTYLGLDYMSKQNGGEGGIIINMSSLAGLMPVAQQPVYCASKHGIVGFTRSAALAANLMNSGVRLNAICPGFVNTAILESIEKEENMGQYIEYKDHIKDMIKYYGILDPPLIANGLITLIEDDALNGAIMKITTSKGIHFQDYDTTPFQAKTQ
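20 nM HPGD preincubated 15 min at room temperature with compound in 50 mM Tris-HCl pH 8, 0.01% Tween 20. Started with 1 mM NAD+ and 30 uM prostaglandin E2; NADH fluorescence (360/450 nm) read 5 times over 30-s intervals, last minus first.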
PNC inhibitor = perinucleolar compartment assembly inhibition; PC3M PTB-GFP, PNC prevalence imaging, 16 h; stronger effect = lower value; activity change (PNC), negative = inhibition, % at 10 µM; hit rate 3.1% among 140,000; AID 2417;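 active = readout at or below -70, meaning at least 70% loss of cells showing the perinucleolar compartment, a nuclear body marking cancer cells; inconclusive = readout between -30 and a set limit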
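Read-out is percentage of cells bearing a perinucleolar compartment, from automated 20x imaging of fixed, Hoechst-stained PC3M PTB-GFP cells. Cells were seeded 4 h, then exposed 16 h to compound (23 nl of library stock) in duplicate plates.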
Large screens that a line does not name were inactive. Shown are actives, neighbours in structure and some others; about 11% of the full set was active somewhere. Unless noted, calls come from the whole dose curve; as a rule, active = well fitted inhibition curve with a large enough effect (not every such curve was filed as active); inconclusive = small, poorly fitted or top-dose-only effect, or another doubt; inactive = no such curve, though single readings can be large or run the other way.

CCOC(=O)c1c(/N=C/C2=C(O)CCCC2=O)sc(C)c1C	none
COc1ccc(C(=O)NC(=S)Nc2ccc(Cc3ccncc3)cc2)cc1	ALDH1A1 block 14µM (no result: HPGD inh, PNC inhibitor)
CCC(C)Nc1ccc(NC(C)CC)cc1 (centres undefined)	ALDH1A1 block 8.9µM (no result: JMJD2E inh, PNC inhibitor)
COc1ccc(CC/C(C)=N\NC(N)=O)cc1	PNC inhibitor -105
CCCCn1c(-c2nn(C)cc2Cl)n[nH]c1=S	none
O=C(CNCc1cccc2ccccc12)Nc1ccccc1[N+](=O)[O-]	ALDH1A1 block inconclusive (no result: HPGD inh, PNC inhibitor)
O=C1c2ccccc2C(=O)N1Cc1nn2c(-c3ccc(Cl)cc3)nnc2s1	ALDH1A1 block 14µM, PNC inhibitor inconclusive
O=C(OC[C@@H](O)CO)c1ccccc1Nc1ccnc2cc(Cl)ccc12	none (no result: PNC inhibitor)
CCn1c(SCc2nc(-c3ccccc3)no2)nnc1-c1cccs1	none
C=CCn1c(COc2cccc(C)c2)nnc1SCn1nnc2ccccc2c1=O	ALDH1A1 block inconclusive
O=C(c1c[nH]c2ccccc12)C(F)(F)F	none (no result: ALDH1A1 block, HPGD inh, PNC inhibitor)
CCCCOn1c(C)c(C(C)=O)c2c3no[n+]([O-])c3ccc21	none (no result: HPGD inh, PNC inhibitor)
C=CCSc1nc(-c2ccc3c(c2)OCO3)cc(C(F)(F)F)c1C#N	JMJD2E inh inconclusive, ALDH1A1 block inconclusive, HPGD inh inconclusive, PNC inhibitor -96
CC(=O)Nc1cccc(-c2nc3ccc(NC(C)=O)cc3[nH]2)c1	JMJD2E inh inconclusive, ALDH1A1 block inconclusive, HPGD inh inconclusive
COc1ccccc1Nc1nc(-c2c(C)[nH]c3ccccc23)cs1	JMJD2E inh 28µM, ALDH1A1 block inconclusive, PNC inhibitor inconclusive
Cc1cc(N2CCN(C(=O)c3ccco3)CC2)nc(-c2ccccc2)n1	ALDH1A1 block 6.3µM, PNC inhibitor inconclusive
CC(=O)c1ccc(NC(=O)CO/N=C(\C)c2cccs2)cc1	none
O=C(NN1C(=O)C2C3c4ccccc4C(c4ccccc43)C2C1=O)C1CC1 (centres undefined)	none (no result: HPGD inh, PNC inhibitor)
O=C(Cn1nnc(-c2ccccc2-n2cnnn2)n1)N1CCCCC1	none
CC(C)OCCCNC(=O)C1CCC(CNS(=O)(=O)c2ccccc2)CC1 (centres undefined)	ALDH1A1 block 3.5µM, HPGD inh inconclusive
Cc1ccc(C=Nc2ccccc2C(N)=O)cc1	JMJD2E inh inconclusive, ALDH1A1 block inconclusive, HPGD inh inconclusive, PNC inhibitor -113.4
CC(=O)c1ccccn1	ALDH1A1 block inconclusive (no result: JMJD2E inh, PNC inhibitor)
O=Cc1cccn1-c1nccc(-c2ccco2)n1	JMJD2E inh inconclusive, ALDH1A1 block 22.4µM (no result: HPGD inh, PNC inhibitor)
O=C(NC(=S)N1CCN(c2ccc([N+](=O)[O-])cc2)CC1)c1ccccc1Cl	ALDH1A1 block inconclusive (no result: HPGD inh, PNC inhibitor)
CCCC/C=C/C(NC(=O)CCc1ccccc1)c1ccccc1 (centres undefined)	PNC inhibitor -119
COc1ccc(/C=N/N2C(=O)C3C4C=CC(CC4)C3C2=O)c(OC)c1 (centres undefined)	ALDH1A1 block 2.2µM (no result: HPGD inh, PNC inhibitor)
COc1ccc(-n2c(N)c(C(=O)NCc3cccnc3)sc2=S)cc1	none
O=C(COC(=O)CCCN1C(=O)c2ccccc2C1=O)Nc1ncc(Cl)cc1Cl	PNC inhibitor -100.0
COc1ccc(C2C(C(=O)c3ccco3)=C(O)C(=O)N2CCOCCO)cc1OC (centres undefined)	ALDH1A1 block 20µM
c1coc(-c2ncc[nH]2)c1	ALDH1A1 block 18µM, PNC inhibitor -97
CCN(CC)C(=O)c1ccc2c3c(cccc13)C(=O)N(CCc1ccc(OC)c(OC)c1)C2=O	HPGD inh 18µM
C=C(C)C(=O)OCC(C)O (centres undefined)	none (no result: JMJD2E inh, PNC inhibitor)
O=c1nc2s/c(=C\c3ccc(-c4ccccc4[N+](=O)[O-])o3)c(=O)n2nc1-c1ccccc1	ALDH1A1 block inconclusive, HPGD inh 7.9µM, PNC inhibitor inconclusive
O=C(N/N=C/c1sc(N2CCOCC2)nc1-c1ccccc1)c1ccccc1O	JMJD2E inh inconclusive, ALDH1A1 block inconclusive
Cc1c(-c2ccc(Br)cc2)nc2ccccn12	JMJD2E inh inconclusive (no result: HPGD inh)
COc1ccccc1NC(=O)c1cc2ccccc2o/c1=N\O	ALDH1A1 block inconclusive, HPGD inh 22µM
CCCC=O	ALDH1A1 block 3.5µM (no result: JMJD2E inh, PNC inhibitor)
COc1cccc([C@@H]2Oc3ccc(OC)cc3C(=O)[C@H]2O)c1	JMJD2E inh inconclusive
COc1c2occc2cc2ccc(=O)oc12	none
COc1cc2c(cc1OC)C1=C(C#N)COCN1CC2	JMJD2E inh inconclusive, ALDH1A1 block inconclusive, HPGD inh inconclusive
CCCn1c(NCc2cccc(OC)c2O)nc2ccccc21	ALDH1A1 block 6.31µM, PNC inhibitor inconclusive
O=C(COC(=O)C1CC2C=CC1C2)Nc1ccc2c(c1)OC(F)(F)O2 (centres undefined)	ALDH1A1 block inconclusive, PNC inhibitor -100.0
Cc1ccc(C)c(C(C)NC(=O)CC#N)c1 (centres undefined)	none (no result: HPGD inh, PNC inhibitor)
CCOC(=O)c1sc(NC(=S)NC(=O)c2ccccc2)c(C(=O)OCC)c1C	none
CC1CCc2nc(NC(=O)C3CCCO3)sc2C1 (centres undefined)	ALDH1A1 block 20µM, PNC inhibitor inconclusive
CC(C)c1ccc(NC(=S)Nc2ccc(OC(F)(F)F)cc2)cc1	ALDH1A1 block inconclusive (no result: HPGD inh, PNC inhibitor)
O=[N+]([O-])c1nn(-c2ccc3c(c2)OCCO3)n(O)c1=NC1CCCCCC1	ALDH1A1 block 14µM
Cn1c(SCC(=O)Nc2ccc3nc(SCC(=O)N4CCCC4)sc3c2)nnc1-c1ccccc1	ALDH1A1 block 22µM, HPGD inh 4µM
CCOC(=O)c1ccc(NC(=O)CSCc2ccco2)cc1	ALDH1A1 block 2.24µM
O=[N+]([O-])c1nn(-c2ccc3c(c2)OCCO3)n(O)c1=NC1CCCC1	ALDH1A1 block inconclusive, PNC inhibitor inconclusive
O=C1C(N2CCOCC2)=C(n2nnc3ccccc32)C(=O)c2ccccc21	JMJD2E inh inconclusive, ALDH1A1 block 1.26µM, HPGD inh inconclusive
CC1CCC(NC(=O)C2CC(=O)N(c3ccc4c(c3)OCCO4)C2)CC1 (centres undefined)	none (no result: HPGD inh, PNC inhibitor)
COc1ccccc1C(=O)N/N=C(\C)c1ccc(NC(=O)C2CC2)cc1	PNC inhibitor inconclusive
COc1ccccc1/C=C\C=N\n1c(-c2ccc(Cl)cc2)n[nH]c1=S	JMJD2E inh inconclusive, ALDH1A1 block 35µM, HPGD inh 13µM
Cc1ccc(C(=O)OCn2ncc(Cl)c(Cl)c2=O)cc1	ALDH1A1 block 1.4µM, HPGD inh 28µM, PNC inhibitor inconclusive
Cc1ccc2[nH]c3c(c2c1)CN(C(=O)CN1CCCCC1)CC3	none (no result: ALDH1A1 block, HPGD inh, PNC inhibitor)
Cc1cccc(NC(=O)CN2C(=O)N/C(=C/c3cc(C)n(-c4ccncc4)c3C)C2=O)c1	none
O=C(CSc1nnc(-c2ccc(F)cc2)o1)Nc1ccc(S(=O)(=O)N2CCCCCC2)cc1	none (no result: HPGD inh)
NC(=S)N/N=C/c1coc2cc(Br)ccc2c1=O	ALDH1A1 block 2µM (no result: HPGD inh, PNC inhibitor)
O=C(/C=C/c1cn(CC(O)CN2CCCCC2)c2ccccc12)c1cccs1 (centres undefined)	ALDH1A1 block 14.1µM, PNC inhibitor inconclusive
COc1ccc(N=Nc2nc3cc(Br)c(Br)cc3n2C)c(OC)c1	HPGD inh 7.9µM
CC1=C(C)C(c2ccccc2)NC(=S)N1 (centres undefined)	ALDH1A1 block 13µM
O=C(N/N=C/c1cccnc1)c1ccc2c(c1)OCCO2	HPGD inh inconclusive
CCCCNC(=O)CC1NCCNC1=O (centres undefined)	none (no result: HPGD inh, PNC inhibitor)
